Measured values as given in PubChem BioAssay (NCI).
Compounds without any hit were thinned out: in the full panel of roughly 83,000, 20% have a hit.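 Treatment: one concentration, 48 hours, 96-well format. Scoring: percent growth, with anything below 10 considered active.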 Values without a mark were called inactive. Active and inactive are the calls of the source.

Key:
Assay in all cases: NCI-60 one-dose screen, 48 h (100 = growth as untreated, 0 = no growth, -100 = all killed)
Settings in all cases: 10 µM unless noted
HCT-15 colon = test system: HCT-15 colon
HT29 colon = test system: HT29 colon
SNB-75 CNS = test system: SNB-75 CNS
SNB-19 CNS = test system: SNB-19 CNS
U251 CNS = test system: U251 CNS
PC-3 prostate = test system: PC-3 prostate
SK-MEL-5 melanoma = test system: SK-MEL-5 melanoma
UACC-62 melanoma = test system: UACC-62 melanoma
LOX IMVI melanoma = test system: LOX IMVI melanoma
SK-MEL-28 melanoma = test system: SK-MEL-28 melanoma
SK-MEL-2 melanoma = test system: SK-MEL-2 melanoma
SN12C renal = test system: SN12C renal
UO-31 renal = test system: UO-31 renal
TK-10 renal = test system: TK-10 renal
ACHN renal = test system: ACHN renal
CAKI-1 renal = test system: CAKI-1 renal
CCRF-CEM leukemia = test system: CCRF-CEM leukemia
MOLT-4 leukemia = test system: MOLT-4 leukemia
EKVX NSCLC = test system: EKVX NSCLC
A498 renal = test system: A498 renal

| Compound | growth (HCT-15 colon) | growth (HT29 colon) | growth (SNB-75 CNS) | growth (SNB-19 CNS) | growth (U251 CNS) | growth (PC-3 prostate) | growth (SK-MEL-5 melanoma) | growth (UACC-62 melanoma) | growth (LOX IMVI melanoma) | growth (SK-MEL-28 melanoma) | growth (SK-MEL-2 melanoma) [%] | growth (SN12C renal) | growth (UO-31 renal) | growth (TK-10 renal) | growth (ACHN renal) | growth (CAKI-1 renal) | growth (CCRF-CEM leukemia) | growth (MOLT-4 leukemia) | growth (EKVX NSCLC) | growth (A498 renal) |
| --- | --- | --- | --- | --- | --- | --- | --- | --- | --- | --- | --- | --- | --- | --- | --- | --- | --- | --- | --- | --- |
| O=C1Nc2ccccc2/C1=N/N=C/c1c[nH]c2ccccc12 | 72.2% | 80.8% | 45.5% | 88.1% | 73.6% | 81.5% | 76.8% | 38.4% | 68.4% | 96.3% | 55.5 | 73.8% | 26.4% | 78.4% | 48.3% | 17.8% | 83.3% | 71.8% | – | – |
| CCNCCNc1cc(-c2ccc(C(F)(F)F)cc2)c(C#N)c2nc3cc(Cl)c(Cl)cc3n12 | -80.1% (active) | -85.5% (active) | -93.7% (active) | -62.7% (active) | -94% (active) | -88.4% (active) | -98.9% (active) | -63.3% (active) | -74% (active) | -96.5% (active) | – | -70.9% (active) | -92.5% (active) | -94.7% (active) | -100% (active) | -91.5% (active) | -48.4% (active) | -56.8% (active) | -94.2% (active) | -40.5% (active) |
| O=C(CC1Sc2ccccc2NC1=O)NNc1ccc(F)cc1 (stereo not given) | 60.5% | 98.5% | 73.3% | 84.5% | 85.2% | 52.5% | 106% | 40% | 18.5% | 123% | – | 89.5% | 48.4% | 121% | 56.4% | 69% | 7.39% (active) | 45.8% | 75.9% | 91.7% |
| O=C(Nc1ccccn1)[C@H](O)[C@@H](O)C(=O)N1CCOCC1 | 107% | 104% | 121% | 102% | 96.1% | 94% | 99.3% | 108% | 104% | 114% | – | 97.3% | 104% | 96.2% | 112% | 105% | 98.6% | 105% | 109% | 108% |
| CCCCCCNc1cc(C)nc2ccc(OC)cc12 | 60.9% | 19.6% | 89.2% | 77.1% | 55.1% | 65.9% | 35% | 64.1% | 61.4% | 67.9% | – | 67.9% | 40.4% | 80.4% | 76.4% | 70.9% | 60.7% | 50.4% | 65.7% | 22% |
| CN(C)c1ccc2cc(-c3ccc(Cl)c(Cl)c3)c(N)nc2c1 | 32.1% | 2.59% (active) | 63.3% | 63.6% | 31.1% | 27.6% | -58.8% (active) | 57.2% | 20.6% | 47.4% | – | 40.9% | 33.2% | 27.9% | 52.3% | 39.5% | 58% | 31% | 26.3% | 40.9% |
| COc1cc2c(cc1OC)-c1ccc3cc4c(cc3c1N(CCN1CCCC1)C2)OCO4 | 40.6% | -51.2% (active) | -3.1% (active) | -5.63% (active) | -55.7% (active) | 2.3% (active) | 26.4% | 36.1% | -79% (active) | 77.2% | 57.9 | -29.9% (active) | 32.7% | 34.2% | – | – | -5.95% (active) | 2.96% (active) | – | -2.77% (active) |
| CC/C=C/[C@@H]1C=C[C@@H]2CCC[C@H]2[C@@H]1CC[C@H](O)[C@H](C)N | -73.8% (active) | 2.11% (active) | 22.4% | -41.2% (active) | -79.7% (active) | 30.4% | -92.8% (active) | -42.1% (active) | -91.6% (active) | -87.1% (active) | – | 41.1% | -80% (active) | – | -56.8% (active) | -50.6% (active) | -44% (active) | -47.2% (active) | 82.3% | 82.1% |
| CN(C)c1ccc(C#Cc2c(F)cccc2Cl)cc1 | 78.4% | 73.7% | 75% | 111% | 89.1% | 70.5% | 85.3% | 87.6% | 81.3% | 105% | – | 82.2% | 41.2% | 96.8% | 83.5% | 82.4% | 88.6% | 89.4% | 63.5% | 42.6% |
| CCOc1ccc2nc(-c3cccc(OCC(=O)NC(C)C)c3)nc(Nc3ccc(-c4cn[nH]c4)cc3)c2c1 | 30.8% | -27.6% (active) | -62% (active) | 19.4% | -33.8% (active) | 0.124% (active) | -81.1% (active) | -6.26% (active) | -10.8% (active) | -71.4% (active) | – | 18.6% | -13.3% (active) | 47.4% | 7.49% (active) | 27.7% | 20.4% | 5.6% (active) | 9.24% (active) | – |
| Fc1ccc(Nc2ccc3cc(OCCCN4CCOCC4)ccc3n2)cc1F | 28.7% | -6.89% (active) | 48.6% | 64.9% | 41.7% | 45.2% | 60% | -19.8% (active) | -46.9% (active) | 43.4% | – | 68.4% | 19.5% | 66.6% | 67.2% | 70.7% | 75.4% | 61.9% | 61.2% | 36.8% |
| COc1ccc(-c2cncnc2N)cc1OC | 103% | 111% | 88.3% | 108% | 97.7% | 90.6% | 106% | 112% | 98.6% | 106% | – | 109% | 101% | 111% | 104% | 101% | 95.9% | 105% | – | 87.8% |
| C[C@@H]1C(=O)N(C[C@@H](Cc2ccccc2)NC(=O)OCc2ccccc2)[C@]1(Cc1ccccc1)C(=O)OCc1ccccc1 | 41.6% | 50.7% | 61.1% | 44.3% | 34.6% | 14.2% | -6.61% (active) | 43.3% | 51.8% | 63.9% | – | 41.7% | 8.74% (active) | 21.4% | 22.3% | 34.8% | 67.3% | 6.42% (active) | 18.1% | -13.8% (active) |
| Cc1nc(Nc2cccc(NC(=O)Nc3ccc(Cl)cc3)c2)c2ccccc2n1 | 77% | 80.8% | 85.3% | 99.9% | 91.9% | 77.9% | 91.5% | 76.4% | 88.7% | 102% | – | 92.9% | 88.2% | 104% | 105% | 80.4% | 82.9% | 76.7% | – | 81.8% |
| COc1ccc(-c2cc(-c3cc(OC)ccc3OC)[nH]c(=O)c2C#N)cc1 | 62.8% | 38.1% | 56.4% | 68.1% | 39.5% | 72.6% | 40.1% | 47.7% | 44.6% | 74.8% | – | 72% | 64.4% | 84.9% | 85.3% | 63% | 76.9% | 44.3% | – | -1.35% (active) |
| CCN(CC)CCCC(C)NCc1ccccc1 (stereo not given) | 101% | 83.4% | 99.8% | 101% | 99.2% | 91.2% | 108% | 97.5% | 100% | 102% | – | 102% | 83.5% | 83.6% | – | – | 120% | 110% | – | 105% |
| [2H]c1nc(Nc2ncc(F)c(-c3cc(F)c4nc(C)n(C(C)C)c4c3)n2)c([2H])c([2H])c1CN1CCN(C([2H])([2H])C([2H])([2H])[2H])CC1 | 39.8% | 34.6% | 33.9% | 65.5% | 42.2% | 44.2% | 41.8% | 73.3% | 39.1% | 70.3% | – | 54.3% | 23.2% | 21.6% | – | – | 35.2% | 21.1% | 51.7% | 44.3% |
